# Source: PubChem BioAssay (NCATS)
# Inconclusive results are not listed. Activity calls are given as the source filed them. Calls come from the whole dose curve; as a rule, active = well fitted inhibition curve with a large enough effect; inconclusive = small, poorly fitted or top-dose-only effect; inactive = flat fitted curve, though single readings scatter.
# Target: Lysine-specific demethylase 5B (Homo sapiens) (UniProt Q9UGL1)
# Assay: Optimization screen for KDM5B Histone Demethylases FDH coupled qHTS against the LOPAC library (AID 1347166); note: 0% is about no effect
# Details: KDM5B demethylation, FDH-coupled NADH fluorescence (FDH is formaldehyde dehydrogenase); series mostly up to 57.5 µM; activity, negative = inhibition: at the top concentration
# Source text: Assay Submitter (PI): Qin Yan, Ph.D. (Yale University) and Xiaodong Cheng, Ph.D. (MD Anderson)
# This project was funded as part of the NCI NEXT Program and Chemical Biology Consortium (CBC)
# The histone demethylases, KDM5A and KDM5B catalyze the demethylation of lysine 4 on histone H3 (H3K4me3/2). They
# are overexpressed in a variety of cancers and have been implicated in cancer cell growth, metastasis, drug resistance, and tumor growth. KDM5A is amplified and overexpressed in breast and gastric cancer; and is translocated in leukemia. While KDM5B is highly expressed in human mammary tumors and breast cancer cell lines, but not in normal adult breast tissue. Moreover, knockdown of KDM5B leads to upregulation of tumor suppressor genes, including BRCA1. The goal of this project is to employ qHTS to identify selective small molecule inhibitors of KDM5A/B demethylase activity to better understand the role of KDM5 in cancer and to develop novel therapies.
# We employed an FDH-coupled assay previously reported by Sakurai et al. to monitor in vitro KDM5 demethylase activity. Compounds showing dose response inhibition are re-acquired, validated, and tested for non-specific interference with the formaldehyde dehydrogenase (FDH) counterscreen. True inhibitors are validated using an AlphaLisa secondary screen, which employs an H3K4(me2-1)-specific antibody to monitor demethylation of a biotin-tagged H3K4(me3) peptide substrate. Inhibitors are profiled against KDM4A and KDM6A AlphaLisa counterscreens to determine level of demethylase specificity; and against the TruHits counterscreen to eliminate non-specific inhibitory activity on the AlphaLISA detection method. Selective inhibitors identified from the primary and secondary screening are tested in cells using immunofluorescence to monitor global H3K4 tri-methylation as a measure of KDM5A/B inhibition. This assay is run against the NCGC Lopac collection of about 1,200 compounds to evaluate its amenability to quantitative High Throughput Screening (qHTS) platform.
# Early Translation Branch (ETB)
# National Center for Advancing Translational Sciences (NCATS), Rockville, MD
# National Institute of Health (NIH), Bethesda, Maryland
# [1] Sakurai, M et al. A miniaturized screen for inhibitors of Jumonji histone demethylases. Mol Biosyst. 2010 Feb;6(2):357-64. doi: 10.1039/b912993f. Epub 2009 Oct 8.
# 1536-well Black, solid bottom, medium binding assay plate is purchased from Greiner Bio-one. The enzymes (KDM5B) and substrate (H3K4me3/2) are provided by the principal investigators. The buffer for this assay is composed of 50mM HEPES at pH 7.5 with 0.01% Tween-20.
# FDH coupled qHTS protocol:
# Three microliter enzyme mix (buffer + 200nM KDM5BDeltaAP final concentration) is dispensed into the assay plate using the BioRAPTR Flying Reagent Dispenser (FRD; Beckton-Dickenson). Compound (at various final concentration) and control solution is pin transferred to the assay plate using the Kalypsys 1536-pin tool apparatus. The assay plate is incubated for 10 min at room temperature followed by addition of 1uL substrate mix (buffer + 100uM ascorbic acid, 50uM ferrous ammonium sulfate, 12.5uM H3K4Me3, 25uM a-ketoglutarate, 0.25 mM NAD+, 0.25 U/mL formaldehyde dehydrogenase using the FRD yielding a total reaction volume of 4 uL. Initial fluorescence (Read1) is detected using the PerkinElmer ViewLux plate reader equipped with 340 nm excitation and 450 nm emission filters. The final fluorescence (Read2) signal is obtained after 30 min of room temperature incubation. Delta RFU is calculated (Read2 - Read1) and is used to generated dose response curves
# Lysine-specific demethylase 5B (Homo sapiens), sequence (Q9UGL1 whole entry, looked up): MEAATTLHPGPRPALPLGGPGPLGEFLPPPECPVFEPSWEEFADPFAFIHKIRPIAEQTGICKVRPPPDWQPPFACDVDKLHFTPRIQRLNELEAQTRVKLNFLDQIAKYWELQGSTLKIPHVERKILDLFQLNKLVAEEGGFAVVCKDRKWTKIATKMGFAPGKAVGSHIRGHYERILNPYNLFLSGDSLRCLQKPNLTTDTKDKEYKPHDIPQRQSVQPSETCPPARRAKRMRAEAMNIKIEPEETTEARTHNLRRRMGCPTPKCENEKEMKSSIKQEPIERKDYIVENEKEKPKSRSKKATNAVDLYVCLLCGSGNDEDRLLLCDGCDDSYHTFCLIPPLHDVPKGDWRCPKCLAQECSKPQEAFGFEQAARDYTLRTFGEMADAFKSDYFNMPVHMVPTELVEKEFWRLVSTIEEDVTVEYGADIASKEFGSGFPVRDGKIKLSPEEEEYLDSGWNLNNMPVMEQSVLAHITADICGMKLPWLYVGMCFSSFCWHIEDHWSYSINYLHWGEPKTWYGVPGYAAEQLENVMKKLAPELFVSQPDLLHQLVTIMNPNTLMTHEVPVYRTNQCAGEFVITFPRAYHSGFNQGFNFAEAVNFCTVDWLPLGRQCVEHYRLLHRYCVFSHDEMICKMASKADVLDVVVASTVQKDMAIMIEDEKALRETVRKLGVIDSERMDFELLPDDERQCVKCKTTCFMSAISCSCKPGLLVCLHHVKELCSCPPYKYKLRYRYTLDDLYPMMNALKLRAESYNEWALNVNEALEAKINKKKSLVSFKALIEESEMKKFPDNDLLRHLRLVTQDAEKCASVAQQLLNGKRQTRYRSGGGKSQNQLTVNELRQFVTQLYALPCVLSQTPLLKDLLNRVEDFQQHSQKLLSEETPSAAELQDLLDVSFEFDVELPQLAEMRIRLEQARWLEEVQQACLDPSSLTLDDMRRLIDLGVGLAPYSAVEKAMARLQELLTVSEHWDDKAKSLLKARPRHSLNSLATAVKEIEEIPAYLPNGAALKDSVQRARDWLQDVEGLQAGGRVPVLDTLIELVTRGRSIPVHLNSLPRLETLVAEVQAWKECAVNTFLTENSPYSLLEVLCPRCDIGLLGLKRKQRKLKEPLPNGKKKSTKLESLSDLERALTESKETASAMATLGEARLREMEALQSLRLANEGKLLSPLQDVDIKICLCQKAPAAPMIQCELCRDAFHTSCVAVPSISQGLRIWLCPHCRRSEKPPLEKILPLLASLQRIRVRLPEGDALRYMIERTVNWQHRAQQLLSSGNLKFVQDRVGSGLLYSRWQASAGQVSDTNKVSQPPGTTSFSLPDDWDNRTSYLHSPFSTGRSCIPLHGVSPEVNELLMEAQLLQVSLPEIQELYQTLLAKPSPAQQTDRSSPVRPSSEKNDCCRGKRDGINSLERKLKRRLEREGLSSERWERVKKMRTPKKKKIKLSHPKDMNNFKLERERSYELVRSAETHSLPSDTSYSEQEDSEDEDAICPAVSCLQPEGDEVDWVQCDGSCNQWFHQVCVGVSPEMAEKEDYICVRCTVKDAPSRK
Compound,"activity, negative = inhibition",outcome
CN1C(=O)CCS(=O)(=O)C1c1ccc(Cl)cc1 (centres undefined),-8.23% (inactive),
COc1ccc2c(c1OC)C(=O)O[C@H]2[C@@H]1c2cc3c(cc2CCN1C)OCO3,-11.2% (inactive),
O=c1[nH]oc2c1CCNC2,-2.19% (inactive),
CC(C)N(CCC(C(N)=O)(c1ccccc1)c1ccccn1)C(C)C (centres undefined),,inactive
CC(NC(C)(C)C)C(=O)c1cccc(Cl)c1 (centres undefined),-6% (inactive),
CC(C)c1cccc(C(C)C)c1O,-3.03% (inactive),
CC(C)(C)NCC(O)c1ccccc1Cl (centres undefined),1.99% (inactive),
O=P1(N(CCCl)CCCl)NCCCO1 (centres undefined),-3.04% (inactive),
O=C(O)CCCc1ccc(N(CCCl)CCCl)cc1,-7.83% (inactive),
NCCc1ccc(O)cc1,-0.701% (inactive),
CCC1(c2ccc(N)cc2)CCC(=O)NC1=O (centres undefined),-8.23% (inactive),
Cc1ncsc1CCCl,-5.56% (inactive),
O=C(CCCN1CCC2(CC1)C(=O)NCN2c1ccccc1)c1ccc(F)cc1,-0.0535% (inactive),
C=C(C)[C@H]1CN[C@H](C(=O)O)[C@H]1CC(=O)O,-1.81% (inactive),
